Sensor-assay potency score (higher = more potent) data for 36 sequences are collected here from the OligoGym collection.
Note: reference of the scale not given here.

The target in one test is GPR64. In words: pooled miR-30 sensor sort-seq; sequence = guide strand. Conditions: shRNA.
Take TAGTCTACTCTCCTGTTCCTAA: the sensor-assay potency score (higher = more potent) was -0.669. TACATGTAGCAACAATAGCAGT gave a sensor-assay potency score (higher = more potent) of -1.27. In turn, TTGGTTTACAGTCTGCTTCTTT displayed a sensor-assay potency score (higher = more potent) of 0.449. Still for that read-out and setting: then ATTATCAGTATCTTCTTCCAGG, with -0.212; and TTGAAGAGCTGGACACTCCTTG, with 0.677; and TTCTATAATCTGACTACTGGGG, with -0.476. The sequence TAGTGTTGACATTCGCAGGGGC returned a sensor-assay potency score (higher = more potent) of 0.711. Sequence TAACAATCAACAATGTACCATG displayed a sensor-assay potency score (higher = more potent) of -0.826. In turn, TAGTGTATTGTTTAAAACCAAC registered a sensor-assay potency score (higher = more potent) of -1.45.

With TAAAGTAACATCATTGAGGCTT, the sensor-assay potency score (higher = more potent) was determined as 0.0974. On the same count and under the same terms, with TTGAATACTGGTTTTTCGCTGG the figure was 0.838; with TAAGCTTAAAGTAACATCTGGA, 0.962.

In another test the target is GPRC5B. Described as above. To be noted: shRNA.
With TTGTTCTCCATATAGGCCCGCG, the sensor-assay potency score (higher = more potent) is -1.02.

The sequence TTCGGAGAGCTGCATTGTGTTC showed a sensor-assay potency score (higher = more potent) of -1.86.

ATGAGCATCAGGAGCAGTGTGA gave a sensor-assay potency score (higher = more potent) of -1.27. The sequence TTGGGAAATCCTGCTGTTCGGA yielded a sensor-assay potency score (higher = more potent) of -0.702. On the same count and under the same terms, then TGCTGCAGCTTGACATTGCCGA, with -0.579; and AAGAGGTACATGGTCATCCAGG, with -1.02; and TACACGTTGCTTCTAAACGGAG, with -1.35. The same measure, in the same setting: with TACCATGTCGTAGATGAGGGCC the figure was -0.116; with ATACACGTTGCTTCTAAACGGA, -0.0127. In turn, TTGAGCACGACGGCCATCTCAG registered a sensor-assay potency score (higher = more potent) of -1.15. TTGAACTTGCCGCACAGAGTGA: the sensor-assay potency score (higher = more potent) is -0.846. Still for that read-out and setting: with TTCCACCTCTTGAACTTGCCGC the figure was -0.546.

The target in the next test is GPRC5C. The description is as above. To be noted: shRNA.
In turn, TCGTAAGCTCCTTCGGACGGAA had a sensor-assay potency score (higher = more potent) of -0.916.

TCCTTCGGACGGAACTTTGTGC gave a sensor-assay potency score (higher = more potent) of -0.974. On to TTCTTGCCGTCTTTCGGCGGTG, for which the sensor-assay potency score (higher = more potent) was -1.04. On to TCACAGAGGAGCAAGATCCAGG, for which the sensor-assay potency score (higher = more potent) was -0.72. As to ATGATGGTGAGCACAAACGTGG, the sensor-assay potency score (higher = more potent) was -1.32. The same measure, in the same setting: with TGATGTCGTAAGCTCCTTCGGA the figure was -0.537. The sequence TAGTACAGGGGGTTGAGGCCTT registered a sensor-assay potency score (higher = more potent) of 0.25. As to AAGACCTGAGAGTTCTTGCCGT, the sensor-assay potency score (higher = more potent) stood at 0.1. The same measure, in the same setting: with TTCGGACGGAACTTTGTGCATC the figure was -0.913; with TGAGGTTGCAGGAATCTCCAGA, 0.399. TTGGTGTCCTGCACAAAGGGGA showed a sensor-assay potency score (higher = more potent) of -0.48.

For ATGGTGAGCACAAACGTGGTGA, the sensor-assay potency score (higher = more potent) is -0.43.
